PubChem BioAssay AID1159580 (chemical genetic matrix, 2015)
Values joined by “and” are separate entries in the source; they are usually repeats but may differ in a detail not shown here. Equal values may be shown once. The whole screen tested about 5,500 compounds, of which about 2,000 (36%) were called active. Another 18% or so got no clear call; they are omitted. Rule as the data show it: active = normalized growth mostly below about 0.91 (no sharp cut-off); inconclusive = no clear call, values can overlap the other calls; inactive = mostly above about 0.92. This is one part of the list. Some structures have more than one record in an assay (separate samples or runs), and their calls can disagree.

Experiment: chemical genetic growth profiling, strain panel (AID 1159580);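 also: tested at 20 µM; growth read once vehicle control cultures reached saturation at 30 °C; 1 = growth at the plate median or of vehicle wells; lower values mean less growth of the strain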
Conditions: growth OD

CSc1ccc2c(c1)N(CCC1CCCCN1C)c1ccccc1S2 (stereo not given)
normalized growth (S. cerevisiae deletion strains, locus YJR075W, strain HOC1, stronger effect = lower value): 0.823 (active) | normalized growth (S. cerevisiae deletion strains, locus YKL009W, strain mrt4, stronger effect = lower value): 0.978 (inactive) | normalized growth (S. cerevisiae deletion strains, locus YKL068W, stronger effect = lower value): 1.01 (inactive) | normalized growth (S. cerevisiae deletion strains, locus YKL085W, strain MDH1 (second series), stronger effect = lower value): 1 (inactive) | normalized growth (S. cerevisiae deletion strains, locus YKL085W, strain MDH1, stronger effect = lower value): 1 (inactive) | normalized growth (S. cerevisiae deletion strains, locus YKL160W, strain elf1, stronger effect = lower value): 0.937 (inactive) | normalized growth (S. cerevisiae deletion strains, locus YKL190W, strain CNB1, stronger effect = lower value): 0.0633 (active) | normalized growth (S. cerevisiae deletion strains, locus YKR001C, strain vps1, stronger effect = lower value): 0.0672 (active) | normalized growth (S. cerevisiae deletion strains, locus YKR026C, strain gcn3, stronger effect = lower value): 1.02 (inactive) | normalized growth (S. cerevisiae deletion strains, locus YKR091W, strain srl3, stronger effect = lower value): 1.03 (inactive) | normalized growth (S. cerevisiae deletion strains, locus YLL001W, strain dnm1, stronger effect = lower value): 0.964 (inactive) | normalized growth (S. cerevisiae deletion strains, locus YLL026W, stronger effect = lower value): 0.981 (inactive) | normalized growth (S. cerevisiae deletion strains, locus YLL041C, strain sdh2, stronger effect = lower value): 0.976 (inactive) | normalized growth (S. cerevisiae deletion strains, locus YLR027C, strain aat2, stronger effect = lower value): 0.946 (inactive) | normalized growth (S. cerevisiae deletion strains, locus YLR039C, strain RIC1, stronger effect = lower value): 0.175 (active) | normalized growth (S. cerevisiae deletion strains, locus YLR058C, strain SHM2, stronger effect = lower value): 0.0859 (active) | normalized growth (S. cerevisiae deletion strains, locus YLR102C, strain apc9, stronger effect = lower value): 0.176 (active) | normalized growth (S. cerevisiae deletion strains, locus YLR113W, strain HOG1, stronger effect = lower value): 0.996 (inactive) | normalized growth (S. cerevisiae deletion strains, locus YLR221C, strain rsa3, stronger effect = lower value): 0.932 (inactive) | normalized growth (S. cerevisiae deletion strains, locus YLR258W, strain gsy2, stronger effect = lower value): 0.941 (inactive) | normalized growth (S. cerevisiae deletion strains, locus YLR262C, strain YPT6 (second series), stronger effect = lower value): 1.1 (inactive) | normalized growth (S. cerevisiae deletion strains, locus YLR262C, strain YPT6, stronger effect = lower value): 0.155 (active) | normalized growth (S. cerevisiae deletion strains, locus YLR268W, strain sec22, stronger effect = lower value): 0.122 (active) | normalized growth (S. cerevisiae deletion strains, locus YLR320W, strain mms22, stronger effect = lower value): 1 (inactive) | normalized growth (S. cerevisiae deletion strains, locus YLR330W, strain CHS5, stronger effect = lower value): 0.0954 (active) | normalized growth (S. cerevisiae deletion strains, locus YLR342W, strain FKS1 (second series), stronger effect = lower value): 0.07 (active) | normalized growth (S. cerevisiae deletion strains, locus YLR342W, strain FKS1, stronger effect = lower value): 0.866 (active) | normalized growth (S. cerevisiae deletion strains, locus YLR357W, strain rsc2, stronger effect = lower value): 0.996 (inactive) | normalized growth (S. cerevisiae deletion strains, locus YLR370C, strain arc18, stronger effect = lower value): 0.962 (inactive) | normalized growth (S. cerevisiae deletion strains, locus YLR371W, strain rom2, stronger effect = lower value): 0.116 (active) | normalized growth (S. cerevisiae deletion strains, locus YLR384C, strain iki3, stronger effect = lower value): 0.984 (inactive) | normalized growth (S. cerevisiae deletion strains, locus YLR418C, strain cdc73, stronger effect = lower value): 0.155 (active) | normalized growth (S. cerevisiae deletion strains, locus YML016C, strain PPZ1, stronger effect = lower value): 0.0677 (active) | normalized growth (S. cerevisiae deletion strains, locus YML032C, strain rad52, stronger effect = lower value): 0.484 (active) | normalized growth (S. cerevisiae deletion strains, locus YML120C, strain ndi1, stronger effect = lower value): 0.971 (inactive) | normalized growth (S. cerevisiae deletion strains, locus YML124C, strain tub3, stronger effect = lower value): 0.282 (active) | normalized growth (S. cerevisiae deletion strains, locus YMR058W, strain fet3, stronger effect = lower value): 0.859 (active) | normalized growth (S. cerevisiae deletion strains, locus YMR078C, strain ctf18, stronger effect = lower value): 1.04 (inactive) | normalized growth (S. cerevisiae deletion strains, locus YMR125W, strain sto1, stronger effect = lower value): 0.95 (inactive) | normalized growth (S. cerevisiae deletion strains, locus YMR129W, stronger effect = lower value): 0.977 (inactive) | normalized growth (S. cerevisiae deletion strains, locus YMR205C, strain PFK2, stronger effect = lower value): 0.966 (inactive) | normalized growth (S. cerevisiae deletion strains, locus YMR223W, strain ubp8, stronger effect = lower value): 0.142 (active) | normalized growth (S. cerevisiae deletion strains, locus YMR231W, strain pep5, stronger effect = lower value): 0.32 (active) | normalized growth (S. cerevisiae deletion strains, locus YMR263W, strain SAP30, stronger effect = lower value): 0.569 (active) | normalized growth (S. cerevisiae deletion strains, locus YMR307W, strain GAS1, stronger effect = lower value): 0.123 (active) and 0.981 (inactive) | normalized growth (S. cerevisiae deletion strains, locus YNL067W, strain RPL9B, stronger effect = lower value): 0.221 (active) | normalized growth (S. cerevisiae deletion strains, locus YNL071W, strain lat1, stronger effect = lower value): 1.05 (inactive) | normalized growth (S. cerevisiae deletion strains, locus YNL128W, strain TEP1, stronger effect = lower value): 1 (inactive) | normalized growth (S. cerevisiae deletion strains, locus YNL153C, strain GIM3, stronger effect = lower value): 0.0926 (active) | normalized growth (S. cerevisiae deletion strains, locus YNL175C, strain NOP13, stronger effect = lower value): 1.07 (inactive) | normalized growth (S. cerevisiae deletion strains, locus YNL183C, strain NPR1, stronger effect = lower value): 0.944 (inactive) | normalized growth (S. cerevisiae deletion strains, locus YNL197C, strain WHI3, stronger effect = lower value): 1.05 (inactive) | normalized growth (S. cerevisiae deletion strains, locus YNL209W, strain ssb2, stronger effect = lower value): 0.856 (active) | normalized growth (S. cerevisiae deletion strains, locus YNL224C, strain SQS1, stronger effect = lower value): 1.11 [resistant] (active) | normalized growth (S. cerevisiae deletion strains, locus YNL233W, strain BNI4, stronger effect = lower value): 0.0906 (active) | normalized growth (S. cerevisiae deletion strains, locus YNL248C, strain rpa49, stronger effect = lower value): 0.978 (inactive) | normalized growth (S. cerevisiae deletion strains, locus YNL250W, strain rad50, stronger effect = lower value): 1 (inactive) | normalized growth (S. cerevisiae deletion strains, locus YNL271C, strain bni1, stronger effect = lower value): 1 (inactive) | normalized growth (S. cerevisiae deletion strains, locus YNL298W, strain CLA4, stronger effect = lower value): 1 (inactive) | normalized growth (S. cerevisiae deletion strains, locus YNL307C, strain MCK1, stronger effect = lower value): 0.1 (active) | normalized growth (S. cerevisiae deletion strains, locus YNL322C, strain KRE1 (second series), stronger effect = lower value): 1.04 (inactive) | normalized growth (S. cerevisiae deletion strains, locus YNL322C, strain KRE1, stronger effect = lower value): 0.0818 (active) | normalized growth (S. cerevisiae deletion strains, locus YNR049C, strain mso1, stronger effect = lower value): 0.968 (inactive) | normalized growth (S. cerevisiae deletion strains, locus YNR052C, strain pop2, stronger effect = lower value): 0.133 (active) | normalized growth (S. cerevisiae deletion strains, locus YOL006C, strain TOP1, stronger effect = lower value): 0.115 (active) | normalized growth (S. cerevisiae deletion strains, locus YOL012C, strain htz1): 0.211 (inactive) | normalized growth (S. cerevisiae deletion strains, locus YOL147C, strain pex11, stronger effect = lower value): 0.176 (active) | normalized growth (S. cerevisiae deletion strains, locus YOR001W, strain rrp6, stronger effect = lower value): 0.956 (inactive) | normalized growth (S. cerevisiae deletion strains, locus YOR061W, strain CKA2, stronger effect = lower value): 0.0575 (active) | normalized growth (S. cerevisiae deletion strains, locus YOR069W, strain VPS5, stronger effect = lower value): 0.36 (active) | normalized growth (S. cerevisiae deletion strains, locus YOR070C, strain gyp1, stronger effect = lower value): 0.948 (inactive) | normalized growth (S. cerevisiae deletion strains, locus YOR080W, strain dia2, stronger effect = lower value): 0.976 (inactive) | normalized growth (S. cerevisiae deletion strains, locus YOR083W, strain WHI5 (second series), stronger effect = lower value): 0.774 (active) | normalized growth (S. cerevisiae deletion strains, locus YOR083W, strain WHI5, stronger effect = lower value): 0.915 (inactive) | normalized growth (S. cerevisiae deletion strains, locus YOR106W, strain vam3, stronger effect = lower value): 0.88 (inactive) | normalized growth (S. cerevisiae deletion strains, locus YOR136W, strain idh2, stronger effect = lower value): 0.139 (active) | normalized growth (S. cerevisiae deletion strains, locus YOR144C, strain elg1, stronger effect = lower value): 0.541 (active) | normalized growth (S. cerevisiae deletion strains, locus YOR184W, strain ser1, stronger effect = lower value): 0.128 (active) | normalized growth (S. cerevisiae deletion strains, locus YOR231W, strain MKK1, stronger effect = lower value): 1 (inactive) | normalized growth (S. cerevisiae deletion strains, locus YOR265W, strain rbl2, stronger effect = lower value): 0.961 (inactive) | normalized growth (S. cerevisiae deletion strains, locus YOR270C, strain vph1, stronger effect = lower value): 0.866 (inactive) | normalized growth (S. cerevisiae deletion strains, locus YOR290C, strain snf2, stronger effect = lower value): 0.981 (inactive) | normalized growth (S. cerevisiae deletion strains, locus YOR316C, strain cot1, stronger effect = lower value): 0.132 (active) | normalized growth (S. cerevisiae deletion strains, locus YPL051W, strain arl3, stronger effect = lower value): 0.881 (active) | normalized growth (S. cerevisiae deletion strains, locus YPL078C, strain atp4, stronger effect = lower value): 0.989 (inactive) | normalized growth (S. cerevisiae deletion strains, locus YPL106C, strain sse1, stronger effect = lower value): 1.02 (inactive) | normalized growth (S. cerevisiae deletion strains, locus YPL240C, strain hsp82, stronger effect = lower value): 0.98 (inactive) | normalized growth (S. cerevisiae deletion strains, locus YPL241C, strain CIN2, stronger effect = lower value): 0.107 (active) and 0.972 (inactive) | normalized growth (S. cerevisiae deletion strains, locus YPL256C, strain CLN2, stronger effect = lower value): 0.975 (inactive) | normalized growth (S. cerevisiae deletion strains, locus YPR119W, strain clb2, stronger effect = lower value): 0.31 (active) | normalized growth (S. cerevisiae deletion strains, locus YPR141C, strain kar3, stronger effect = lower value): 1.02 (inactive) | normalized growth (S. cerevisiae deletion strains, locus YPR163C, strain tif3, stronger effect = lower value): 0.0768 (active) | normalized growth (S. cerevisiae deletion strains, locus YPR167C, strain met16, stronger effect = lower value): 0.196 (active) | normalized growth (S. cerevisiae deletion strains, strain wtn01, stronger effect = lower value): 0.0859 (active) | normalized growth (S. cerevisiae strains, strain wild type, stronger effect = lower value): 0.0579 (active)
